HT1080-NT tox: kills 2HG-producing HT-1080-NT fibrosarcoma cells; Potency, µM (series often up to 46.1 µM), inactives show at the highest dose activity, negative = less viability, actives largely listed as cytotoxic; 1.6% of 360,000 active; AID 686970; HT-1080-NT fibrosarcoma viability, CellTiter-Glo ATP luminescence, 48 h;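 also: NT is the 2HG producing partner of a matched IDH1 knockdown line; 0% = DMSO-treated cells and -100% = media-only wells without cells; nearly all actives have a fitted effect of over 55% in size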
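Read-out is CellTiter-Glo luminescence after 10 minutes at room temperature, following 48 hours' compound treatment of HT-1080-NT cells (750 cells/well, RPMI, 5% FBS, 37 degrees C).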
KB-3-1 cytotox: KB-3-1 parental cell cytotoxicity | 1.4% of 400,000 active | Potency, µM (top dose mostly 46.1 µM), actives largely listed as cytotoxic | AID 1347075 | KB-3-1 viability, CellTiter-Glo ATP luminescence, 72 h; also: % is scaled to controls: 0 for no effect and ±100 for the full control effect; nearly all actives have a fitted effect of over 60% in size
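Using CellTiter-Glo luminescence, growth of non-resistant KB-3-1 adenocarcinoma cells is assessed 72 h after pin-tool compound addition at 37 °C. Normalized responses across the concentration series yield fitted curves.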
SW480 rerep: induces DNA re-replication in SW480 colon adenocarcinoma cells; SW480 DNA re-replication, Hoechst DNA content imaging, 48 h; AID 624297; 1.8% of 340,000 active; Potency, µM (top dose mostly 46.1 µM), for inactives: top-dose re-replication activation, actives largely listed as activators; also: % of control where 0% means no effect; nearly all actives have a fitted effect of over 55% in size
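250 cells/well; 23 nL cpd via pin tool; 48 hr, 37 C, 5% CO2; Hoechst 40 min; imager read of total nuclear intensity, ex 405/em 500-530 nm.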
KB-V1 cytotox: kills drug-selected multidrug resistant KB-V1 cells; KB-V1 MDR cells viability, CellTiter-Glo, 72 h; Potency, µM (series often up to 46.1 µM), most hits filed as cytotoxic; 3.4% of 400,000 active; also: % is scaled to controls: 0 for no effect and ±100 for the full control effect; nearly all actives have a fitted effect of over 60% in size
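KB-V1 MDR subline cells in DMEM (phenol-red free, 10% FBS) exposed to compounds in qHTS concentration series for 72 h at 37 degrees C. Viability read by CellTiter-Glo luminescence; concentration-effect curves fitted after normalization and correction.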
HT1080 IDH1KD tx: HT-1080 IDH1 knockdown cell toxicity (counter line) | 2% of 360,000 active | Potency, µM (series often up to 46.1 µM), for inactives: at the highest dose activity, negative = toxicity, hits mostly cytotoxic | HT-1080 IDH1 knockdown viability, ATP luminescence, 48 h;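 also: 0% = DMSO wells and -100% = cell-free medium wells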
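Using the IDH1-knockdown HT-1080 line run in the same batch and compound series as the NT line, viability after 48 h at 37 °C was determined by CellTiter-Glo luminescence and expressed as % activity.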
MCF10A rerep: inducers of DNA re-replication in MCF 10A breast cells. Potency, µM (series often up to 46.1 µM), without a hit: at the top dose activity, positive = re-replication, hits mostly activators. AID 624296. 2.9% of 350,000 active. MCF 10A DNA re-replication, Hoechst nuclear intensity, 48 h; also: % of control where 0% means no effect; nearly all actives have a fitted effect of over 50% in size
An asterisk follows results filed as active; i = inactive; ? = inconclusive; / = no result shown; [ ] = remark or other dose. This is a sample that favours compounds with a hit; in the whole collection about 8% have one here. Calls follow the shape of the dose curve; as a rule, active = well fitted curve in the direction sought with a large enough effect; inconclusive = small, poorly fitted or top-dose-only effect, or another doubt; inactive = no such curve, though single readings can be large; an effect the other way counts as inactive or inconclusive. Potency is read from the fitted curve at half-maximal effect.

SMILES	HT1080-NT tox	KB-3-1 cytotox	SW480 rerep	KB-V1 cytotox	HT1080 IDH1KD tx	MCF10A rerep
Cc1cccc(NC(=S)NC2CC3CCCC(C2)N3Cc2cccs2)c1C (configuration not stated)	11µM*	i	0%	i	?	1%
CC(Oc1ccc(Cl)cc1Cl)C(=O)NNC(=O)c1cccnc1 (configuration not stated)	-12%	i	-12%	i	4%	-8%
O=C1N=C(N2CCOCC2)S/C1=C\c1ccc(-c2ccccc2Cl)o1	15%	i	13µM*	i	10%	2.9µM*
C/C(Cl)=C\Cn1c(O)c(N=NC(N)=S)c2ccccc21	-30%	?	?	9.2µM*	-24%	15%
Cc1ccc(C(c2nnnn2Cc2ccccc2)N2CCN(Cc3ccccc3)CC2)cc1 (configuration not stated)	-23%	?	-1%	i	?	16µM*
CCCCCCCCCCCCCCCC[n+]1cccc2ccccc21	6.5µM*	?	?	23µM*	8.2µM*	18µM*
Cc1cc(F)cc(C)c1Cn1cnc2c(cnn2C(C)(C)C)c1=O	/	i	2%	i	/	1%
OCC1OC(n2ccc3c2ncn2ncnc32)C(O)C1O (configuration not stated)	0.58µM*	?	/	0.65µM*	0.65µM*	/
COc1cccc(/C=C/c2nc(C#N)c(N(C)Cc3ccccc3)o2)c1	/	i	/	i	/	/
COCc1cc(C)nc(Sc2nc3c(c(=O)n(C)c(=O)n3C)n2C)c1C#N	-1%	i	-6%	i	19%	2%
CCOC(=O)c1sc(N2C(=O)c3oc4cc(C)c(C)cc4c(=O)c3C2c2ccc(C)cc2)nc1C (configuration not stated)	/	i	/	i	/	/
COCCn1c(SCC(=O)Nc2cc(C(C)(C)C)nn2-c2ccccc2)nnc1-c1ccncc1	3%	i	-32%	16µM*	-8%	-69%
Cc1ccccc1NC(=O)CN1CCC(C(=O)c2ccc3c(c2)OCCO3)CC1	-7%	i	29%	?	-3%	3%
CC(C)Oc1cc(NC(=O)CSCC(=O)Nc2cccc(C(F)(F)F)c2)c(Cl)cc1Cl	-20%	i	?	13µM*	?	3%
O=C(Nc1ccc(S(=O)(=O)N2CCc3ccccc32)cc1)c1ccc2c(c1)OCO2	?	i	15%	5.2µM*	?	2%
CCC1=NN(C(=O)Cc2ccc(OC)cc2)C(O)(C(F)(F)F)C1 (configuration not stated)	-29%	i	-3%	i	?	2%
Cc1cc(C(=O)N/N=C/c2ccc(-c3cccc([N+](=O)[O-])c3)o2)n[nH]1	8%	i	4%	i	3%	6%
CCS(=O)(=O)N1CCCC(C(=O)NCCc2ccc(C)cc2)C1 (configuration not stated)	15%	i	13µM*	?	4%	-67%
CCc1nnc(NC(=O)c2ccc(S(=O)(=O)N3CCCc4ccccc43)cc2)o1	?	i	16µM*	?	7.1µM*	9.2µM*
Cc1ccc(S(=O)(=O)N2CCN(c3ncccn3)CC2)c(C)c1	-3%	i	-43%	i	-3%	-6%
Cc1cccc(NC(=O)c2nc[nH]c2C(=O)NCCCNC(=O)c2[nH]cnc2C(=O)Nc2cccc(C)c2)c1	12%	i	-8%	i	12%	-17%
C=CCc1c(C)nc(-c2ccccc2)nc1Nc1ccc(O)cc1	?	21µM*	30%	13µM*	?	?
N#Cc1c(N2CCN(c3ccc([N+](=O)[O-])cc3)CC2)[n+](=O)c2ccc(Cl)cc2n1[O-]	10%	?	8.2µM*	?	-1%	?
COc1ccc(C(=O)Nc2ccccc2C(=O)N2CCOCC2)cc1	0%	i	-12%	i	12%	8%
CS(=O)(=O)c1cc([N+](=O)[O-])c(Sc2nc3ccccc3[nH]2)c([N+](=O)[O-])c1	11µM*	i	8%	i	10µM*	?
SMILES	HT1080-NT tox	KB-3-1 cytotox	SW480 rerep	KB-V1 cytotox	HT1080 IDH1KD tx	MCF10A rerep
[O-][N+](=Nc1ccccc1)c1ccccc1	/	/	1%	/	/	2%
CN(C)c1ccc(CNC(=O)C2(C)Cc3c(-c4ccc5c(c4)OCO5)ccnc3O2)cc1 (configuration not stated)	?	7.3µM*	/	12µM*	?	/
CC(=O)Nc1ccc(-c2csc(NNC(=O)c3ccc(C)cc3)n2)cc1	5%	i	14%	i	13%	-1%
O=C1CCC2=C1C1(CCCC1)N=C(Nc1nc3ccccc3o1)N2	/	i	/	i	/	/
Cc1ccc(CNC(=O)c2cc3c(=O)n4ccccc4nc3n(CC3CCCO3)c2=N)cc1 (configuration not stated)	5%	i	?	?	7%	2.1µM*
C=CCn1c(NC(=O)c2ccccc2Cl)c(C#N)c2nc3ccccc3nc21	-23%	?	18µM*	8.2µM*	-27%	16µM*
COc1cc2c(cc1OC)C(C)N(C(=O)[C@@H](NC(=O)c1ccccc1)C(C)C)CC2 (some centres not stated)	-11%	i	6%	i	-4%	14%
NC(=S)N/N=C/c1ccc(/C=N/NC(N)=S)cc1	-12%	i	18µM*	i	1%	?
CCOc1ccc(CNC(=S)N/N=C\c2ccc([N+](=O)[O-])cc2)cc1	-1%	i	-7%	i	-3%	-4%
O=C1CCCC2=C1C1(CCSCC1)N=C(Nc1nc3ccccc3o1)N2	/	i	/	i	/	/
CCOC(=O)c1c(C)[nH]c(C(=O)OCC(O)=C(C#N)c2nc3ccccc3[nH]2)c1C	?	i	?	?	?	13µM*
O=C(/C=C/c1cc([N+](=O)[O-])ccc1OC(F)F)Nc1cccc(OC(F)F)c1	-17%	i	-2%	i	-12%	0%
O=c1oc2cc(O)ccc2cc1-c1nc2c(s1)CCc1ccccc1-2	0%	i	3.7µM*	i	-2%	?
CCOc1cc(C(=O)Nc2cnccn2)cc(OCC)c1OCC	?	i	?	?	10µM*	?
NC[C@@H]1O[C@H](O[C@H]2[C@H](O)[C@H](O[C@@H]3O[C@H](CO)[C@@H](O)[C@H](N)[C@@H]3O)[C@@H](N)C[C@H]2N)[C@@H](O)[C@H](O)[C@@H]1O	/	/	-3%[20.6 µM]	/	/	1%[20.6 µM]
